A selection: hits, their analogues and other compounds. The true share with any hit is near 3.1%.
PAFAH1B2 inh: blocks human PAF acetylhydrolase 1b catalytic subunit 2 | P68402 | recombinant PAFAH1B2, FP-rhodamine activity probe, fluorescence polarization | inhibition, % at 3.39 µM | actives 1.2% (n = 340,000);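 active means inhibition above the mean of all tested compounds plus 3 SD, cut at about 24% in these data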;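 further: 0% = enzyme with DMSO and 100% = wells lacking PAFAH1B2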
PAFAH1B3 FP inh: PAFAH1B3 (human) inhibition; Q15102; inhibition, % at 3.39 µM; recombinant PAFAH1B3, FP-rhodamine probe, fluorescence polarization; actives 0.28% (n = 340,000);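 active means inhibition above the screen-wide average of all tested compounds plus 3 SD, cut at about 25% in these data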;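 further: 0% = enzyme with DMSO only and 100% = wells lacking PAFAH1B3 protein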
Rin1 Abl inh: blocks binding of human Rin1 to Abl; P00519+Q13671; TR-FRET Rin1/Abl binding, biochemical; AID 588664; inhibition, % at 7.35 µM; actives 0.4% (n = 360,000); in the data active means inhibition above about 5%, passing the limit was not always enough
pPAFAH FP inh: pPAFAH (human) enzyme inhibition | Q13093 | recombinant pPAFAH, FP-rhodamine probe fluorescence polarization | inhibition, % at 3.39 µM | actives 1.5% (n = 330,000);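 active means inhibition above the mean inhibition across the screen plus 3 SD, cut at about 25% in these data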;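 further: inhibitors block binding of the rhodamine activity-based probe so polarization drops; 0% = enzyme with DMSO and 100% = wells lacking pPAFAH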
E coli Lon inh: inhibitors of E. coli Lon protease; inhibition, % at 7.94 µM; AID 602123; purified E. coli Lon protease, fluorescence polarization; actives 0.42% (n = 360,000); in the data active means inhibition above about 13%, passing the limit was not always enough;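 further: 0% = enzyme with probe and DMSO and 100% = no enzyme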
PAFAH2 FP inh: inhibitors of human PAFAH2; Q99487; recombinant PAFAH2, FP-rhodamine activity probe, fluorescence polarization; inhibition, % at 3.39 µM; actives 0.99% (n = 340,000);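 active means inhibition above the mean over all tested compounds plus 3 SD, cut at about 30% in these data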;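 further: inhibitors block probe labeling of enzyme so polarization drops; 0% = enzyme with DMSO and 100% = wells lacking PAFAH2 protein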
Rin1 Abl conf: Rin1-Abl interaction inhibition confirmation; shares compounds with Rin1 Abl inh; TR-FRET Rin1-Abl binding, purified proteins; inhibition, % at 7.35 µM; actives 49% (n = 1,300); AID 602124
GFP quench-1: GFP fluorescence interference artifact; shares compounds with Rin1 Abl inh; inhibitors/quenchers counterscreen; inhibition, % at 6.75 µM; actives 8.5% (n = 1,300);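 further: ABL1-eGFP fusion protein alone without its partner RIN1-SBP; 0% = protein with vehicle and 100% = wells lacking protein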
GFP quench dose: GFP fluorescence interference dose response; 230 tested, under 10 active; AID 602182; shares compounds with Rin1 Abl inh; GFP fluorescence interference/quenching counterscreen; IC50, µM; call rule not given here;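 further: ABL1-eGFP fusion protein alone without its RIN1 binding partner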
GFP quench-2: quenches GFP fluorescence in Rin1-Abl counterscreen. IC50, µM. 25 tested, under 10 active. AID 602397. shares compounds with Rin1 Abl inh. GFP fluorescence quenching counterscreen, biochemical; call rule not given here
Numbers without * were called inactive; x = no result shown. Unless noted, no stated cut-off is given here; in the data, active means inhibition above about 6.5%; inactive means the rest.

SMILES	PAFAH1B2 inh	PAFAH1B3 FP inh	Rin1 Abl inh	pPAFAH FP inh	E coli Lon inh	PAFAH2 FP inh	Rin1 Abl conf	GFP quench-1	others
CN(CCc1ccccc1)C(=O)c1ccc(NC(=O)Cc2ccc(NC(=O)C3CCN(C(=O)C4CCC4)CC3)cc2)cc1	-1	9	27*	x	2	3	26*	2	GFP quench dose=>67
CS(=O)(=O)c1ccc(C(=O)OCC(=O)Nc2cccnc2Cl)cc1[N+](=O)[O-]	-5	4	-4	-1	-9	12	x	x
COc1ccccc1C(=O)OCC(=O)NC(=O)NC1CCCC1	5	4	3	0	-8	10	x	x
O=C(N1CCCC1)C12CC3CC(CC(C3)C1)C2	8	-3	3	-5	-8	3	x	x
CC(=O)Nc1cccc(NC(=O)Cc2cccs2)c1	-2	9	1	11	-3	1	x	x
O=[N+]([O-])c1cccc(OCC(O)CN2CCN(S(=O)(=O)c3cc(Cl)ccc3Cl)CC2)c1 (configuration not stated)	4	-1	4	3	-2	14	x	x
COc1cc(NCCCn2cnc3c(OCc4ccccc4)ncnc32)cc(OC)c1OC	7	5	-3	x	-3	3	x	x
CC(CNC(=O)CN1C(=O)CCSc2ccccc21)c1ccccc1 (configuration not stated)	22	7	-3	3	-3	1	x	x
Cn1cccc1-c1cc(C(=O)N/N=C/c2ccccc2Cl)[nH]n1	0	5	0	6	-6	1	x	x
Cc1ccc(S(=O)(=O)Nc2cccc3c2O[C@H](CN(C)Cc2ccc(-c4ccccc4)cc2)[C@@H](C)CN([C@H](C)CO)C3=O)cc1	1	5	10*	17	-4	-4	9.7*	0
CCN(CC)c1nc2c3c(nc4c(c3c1C#N)CC(=O)N4c1ccc(Cl)cc1)NC(C)=N2	15	14	15*	64*	-14	15	14*	3
Cc1cc(NC(=O)COC(=O)c2ccccc2NCCO)no1	7	10	-1	6	-7	6	x	x
O=c1cc(-c2ccc(O)c(O)c2)oc2cc(O)c([C@@H]3O[C@H](CO)[C@@H](O)[C@H](O)[C@H]3O)c(O)c12	2	16	22*	2	-14	-9	28*	10*
COc1cc(CC(=O)OCC(=O)c2ccc[nH]2)cc(OC)c1OC	2	5	4	0	-21	11	x	x
Cc1cc(C)c2sc(NC(=O)C3=COCCO3)nc2c1	4	1	3	-6	-14	2	x	x
O=C(c1ccc(Cl)c(Cl)c1)N1CCC(=O)N(C(COCc2ccccc2)Cc2ccccc2)CC1 (configuration not stated)	7	-7	9.5*	-3	6	16	15*	0
O=C1Cc2cccc(=O)c(O)c2C(=O)O1	x	x	8.2*	x	-3	x	9.6*	5
N=c1ccn(O)cc1CCc1ccccc1	3	6	17*	x	-14	4	22*	0	GFP quench dose=>67
N#Cc1ccccc1Sc1ccccc1C(=O)NCC(c1ccco1)N1CCCC1 (configuration not stated)	-4	2	49*	0	-13	4	62*	1	GFP quench dose=>68;GFP quench-2=>68
CCNS(=O)(=O)c1ccc(CCC(=O)O)cc1	-3	4	8.8*	1	-8	-6	-1	1
Cc1nn(Cc2ccccc2)c(C)c1C(=O)N1CCN(S(=O)(=O)/C=C/c2ccccc2)CC1	7	5	3	5	-3	3	x	x
Cc1ccc(NC2CCCN(C(=O)CCCN3CCCCC3=O)C2)cc1C (configuration not stated)	-4	3	1	18	-3	2	x	x
CCCn1c2ccccc2c2nnc(SCc3[nH]c(=O)[nH]c3C(=O)CCCCC(=O)OCC)nc21	4	-3	52*	6	-8	2	56*	0	GFP quench dose=>68
COc1ccccc1CN1C[C@@H]2C[C@@H](c3ccc4nsnc4c3)N3CCC[C@@]23C1=O	-4	-1	22*	4	-18	0	25*	0	GFP quench dose=>68
COc1cc(OC)cc(-c2oc(=O)c3cc(OC)c(OC)cc3c2C#CCCO)c1	-1	4	29*	-1	4	-6	76*	-1
SMILES	PAFAH1B2 inh	PAFAH1B3 FP inh	Rin1 Abl inh	pPAFAH FP inh	E coli Lon inh	PAFAH2 FP inh	Rin1 Abl conf	GFP quench-1	others
COc1ccc(NC(=S)NC(=O)c2cncc(Br)c2)c(OC)c1	4	7	1	0	-5	5	x	x
Cn1c(SCC(=O)NCC2CCCO2)nnc1-c1ccc(Cl)cc1 (configuration not stated)	4	-4	0	-2	-6	-1	x	x
CC(C)c1cc(C(=O)OCC(=O)NC2CC2)c(O)c(C(C)C)c1	x	x	-2	x	-2	x	x	x
Cc1c(F)cccc1NC(=O)CCCCCC1NC(=O)NC1C (configuration not stated)	0	2	86*	-2	-8	4	98*	-1	GFP quench dose=>68
COCCNc1ncnc2c1ncn2[C@H]1CN(Cc2ccc(-c3ccccc3)cc2)C[C@@H](CO)O1	x	x	9.6*	x	5	x	11*	-1
CC(=O)Nc1ccc(CNc2nc(NCC3CC3)nc3ccsc23)cc1	x	x	7.2*	x	2	x	5	-1
O=c1c2cc(O)c(O)cc2oc2cc(O)c(C3OC(CO)C(O)C(O)C3O)c(O)c12 (configuration not stated)	12	21	29*	4	0	6	30*	8.4*
COCCN(CCOC)C(=O)CSc1ccc(S(=O)(=O)N2CCN(C)CC2)cn1	2	5	12*	3	-15	-2	26*	1	GFP quench dose=>68
Cc1ccccc1C(=O)NNC(=O)Cc1ccccc1	-1	5	9.3*	5	-3	0	-1	1
COc1cnc(-c2ccccn2)nc1Oc1ccc(Cl)cc1	2	11	6.8*	-2	0	-3	6	1
CCOC(=O)CCCCCC(=O)Nc1ccc2c(c1)C(=O)N([C@@H](C)CO)C[C@@H](C)[C@H](CN(C)C(=O)Nc1ccccc1)OCCCC[C@H](C)O2	x	x	16*	x	0	x	18*	1	GFP quench dose=>68
